Some test systems named below: SN12C renal; UO-31 renal; TK-10 renal; CAKI-1 renal; A498 renal; MOLT-4 leukemia; SR leukemia; RPMI-8226 leukemia; OVCAR-8 ovarian; OVCAR-5 ovarian; OVCAR-4 ovarian; SK-OV-3 ovarian; IGROV1 ovarian; OVCAR-3 ovarian; HS 578T breast; NCI/ADR-RES ovarian; ACHN renal; CCRF-CEM leukemia.
Common to all, as to experiment: NCI-60 one-dose screen, 48 h (100 = growth as untreated, 0 = no growth, -100 = all killed)
Settings in all cases: 10 µM unless noted

Several values for one entry are separate records, joined by “and”; a condition that tells them apart may be missing. Equal entries are not always repeated. The panel holds about 83,000 compounds, 20% with a hit somewhere; the sample as a whole holds those more often.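 Step 1: grow cells in 96-well plates. Step 2: add test compound at a single concentration. Step 3: incubate 48 h. Step 4: record percent growth.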 Values without a mark were called inactive. Activity calls are given as the source filed them. The calls were made as follows: active = growth percent below 10; inactive = the rest.

As for `O=C1C=CC(=O)N1c1cccc2c1CCCC2`, the growth with SN12C renal was 97.2%; in the test on UO-31 renal it was 87.9%; in the test with TK-10 renal it was 102%; in the test on CAKI-1 renal, 82.3%; with A498 renal, 96.2%; in the test on MOLT-4 leukemia, 74.2%. For the same compound, the growth in the test on SR leukemia is 87.6%; in the test on RPMI-8226 leukemia, 100%; in the test with OVCAR-8 ovarian, 110%; in the test on OVCAR-5 ovarian it was 103%; in the test on OVCAR-4 ovarian it was 102%; with SK-OV-3 ovarian, 99.5%. Besides, the growth in the test with IGROV1 ovarian was 97.5%; with OVCAR-3 ovarian, 106%; with HS 578T breast, 114%; with NCI/ADR-RES ovarian, 112%.
Consider `CC(C)(C)c1ccc(O)c(-c2ccccc2)c1`, for which the growth in the test with SN12C renal is 109%; with UO-31 renal, 110%; with TK-10 renal, 99.5%; in the test with ACHN renal, 102%; in the test with CAKI-1 renal, 86.7%; in the test on A498 renal, 121%. Further, the growth in the test on CCRF-CEM leukemia was 97.1%; in the test on SR leukemia, 57.7%; in the test on RPMI-8226 leukemia it was 97.1%; in the test on OVCAR-8 ovarian it was 107%; in the test with OVCAR-5 ovarian it was 111%; in the test with OVCAR-4 ovarian, 127%. Besides, the growth in the test with SK-OV-3 ovarian was 114%; in the test with IGROV1 ovarian it was 108%; with OVCAR-3 ovarian, 111%; with NCI/ADR-RES ovarian it was 106%.
For the compound `COc1ccc(Nc2nc3ccc(C(F)(F)F)cc3nc2C(=O)O)cc1`, in the test with TK-10 renal, the growth was -10.5% [100 µM] (active) and -93.8% [100 µM] (active).
Regarding `CCN(CC)CC(O)CNc1ccc(NCC2CO2)c2c1C(=O)c1ccccc1C2=O` (stereo not drawn), the growth is -15.9% (active) in the test on SN12C renal; -40.6% (active) in the test with UO-31 renal; -27% (active) in the test with TK-10 renal; -55.1% (active) with ACHN renal; -32% (active) in the test with CAKI-1 renal; 81.6% in the test on A498 renal. The growth with CCRF-CEM leukemia is -29.9% (active); in the test on SR leukemia, -4.42% (active); in the test on RPMI-8226 leukemia, -40.8% (active); with OVCAR-5 ovarian, -4.14% (active); with SK-OV-3 ovarian it was 22.5%; in the test with IGROV1 ovarian, -59.1% (active). The growth with OVCAR-3 ovarian was -1.52% (active); in the test on HS 578T breast, -40.4% (active); in the test with NCI/ADR-RES ovarian, -1.62% (active).
Consider `CCCCCCCCCCCCSC(=N)N`, for which the growth is 51.3% with SN12C renal; -27.2% (active) with UO-31 renal; 87.4% in the test with TK-10 renal; -12.6% (active) in the test with ACHN renal; -7.66% (active) in the test on CAKI-1 renal; 80.8% with A498 renal. Further, the growth in the test on CCRF-CEM leukemia was -22.8% (active); in the test on MOLT-4 leukemia, -37.1% (active); with SR leukemia, -32.1% (active); in the test with RPMI-8226 leukemia it was -42.2% (active); with OVCAR-8 ovarian, -60.6% (active); in the test with OVCAR-5 ovarian, 37.4%. The growth is 33.1% with OVCAR-4 ovarian; 79% in the test on SK-OV-3 ovarian; -15.2% (active) in the test with IGROV1 ovarian; 14.4% with OVCAR-3 ovarian; 92.1% with HS 578T breast; 35.6% with NCI/ADR-RES ovarian.
Take `Cc1ccc2cccc(OC(=O)Nc3cccc(C(F)(F)F)c3)c2n1`: the growth with SN12C renal is 61.5%; in the test with UO-31 renal it was 35.8%; with TK-10 renal, 83%; in the test on ACHN renal it was 36.4%; in the test on CAKI-1 renal, 35.4%; in the test on A498 renal, 66.3%. Further, the growth in the test on MOLT-4 leukemia was 40.4%; in the test on SR leukemia, 36.9%; with OVCAR-8 ovarian it was 53.5%; in the test with OVCAR-5 ovarian, 83.7%; in the test on OVCAR-4 ovarian, 73%; with SK-OV-3 ovarian, 108%. For the same compound, the growth was 58.2% with IGROV1 ovarian, 32.3% in the test on OVCAR-3 ovarian, 100% in the test with HS 578T breast and 58.9% with NCI/ADR-RES ovarian.
Consider `CCCCCCCCCCCC[N+]1(CCCCCCCCCCCC)CCCC(C)C1` (stereo not drawn), for which the growth is -72.4% (active) in the test with SN12C renal; -100% (active) in the test on UO-31 renal; -79.3% (active) in the test on TK-10 renal; -78.5% (active) in the test on ACHN renal; -88.4% (active) with A498 renal; -56.7% (active) in the test on CCRF-CEM leukemia. In addition, the growth in the test with MOLT-4 leukemia was -62.6% (active); with RPMI-8226 leukemia, -63.1% (active); in the test with OVCAR-8 ovarian it was -92.1% (active); in the test with OVCAR-5 ovarian, -98.3% (active); in the test on OVCAR-4 ovarian it was -86.3% (active); in the test on SK-OV-3 ovarian, -96.2% (active). In addition, the growth with OVCAR-3 ovarian is -88.7% (active); with HS 578T breast it was -40.8% (active).
As to `CCCCC(C=O)(C=C=C(C)C)CC` (stereo not drawn), the growth in the test on SN12C renal was 102%; in the test with UO-31 renal it was 93.4%; in the test on TK-10 renal, 104%; with ACHN renal it was 99.3%; with CAKI-1 renal, 98.2%; in the test on A498 renal, 82%. Further, the growth is 88.5% with CCRF-CEM leukemia; 97% in the test on MOLT-4 leukemia; 108% in the test on SR leukemia; 98% in the test on RPMI-8226 leukemia; 98.5% with OVCAR-8 ovarian; 98.3% with OVCAR-5 ovarian. Further, the growth in the test on OVCAR-4 ovarian is 96.5%; in the test with SK-OV-3 ovarian it was 98%; in the test on IGROV1 ovarian, 110%; with OVCAR-3 ovarian it was 107%; with HS 578T breast, 112%; with NCI/ADR-RES ovarian it was 106%.
In the case of `CC1CC(C)(C)OB(OC(C)CC(C)(C)OB2OC(C)CC(C)(C)O2)O1` (stereo not drawn), the growth was 101% in the test on SN12C renal; 90.9% in the test on UO-31 renal; 93.6% in the test with TK-10 renal; 108% in the test on ACHN renal; 105% with CAKI-1 renal; 118% with A498 renal. Moreover, the growth in the test with MOLT-4 leukemia is 99.2%; with SR leukemia it was 96.9%; in the test with RPMI-8226 leukemia, 100%; in the test on OVCAR-8 ovarian, 102%; with OVCAR-4 ovarian, 111%; in the test with IGROV1 ovarian it was 107%. Also, the growth with OVCAR-3 ovarian was 76.6%; with HS 578T breast, 121%; with NCI/ADR-RES ovarian it was 101%.
For `CN(C)c1ccc(/C=C/c2cc[n+](C)c(/C=C/c3ccc(N(C)C)cc3)c2)cc1`, the growth in the test with SN12C renal is 13.5%; in the test on UO-31 renal it was -11.4% (active); with TK-10 renal, 0.183% (active); in the test with ACHN renal, 14.6%; in the test with CAKI-1 renal, -4.63% (active); in the test on A498 renal, -10.3% (active). Also, the growth is -34.3% (active) in the test on SR leukemia; -26.4% (active) in the test on RPMI-8226 leukemia; 5.17% (active) in the test with OVCAR-8 ovarian; 21.9% in the test on OVCAR-5 ovarian; 19.9% in the test on OVCAR-4 ovarian; 7.83% (active) with SK-OV-3 ovarian. The growth with IGROV1 ovarian was 11%; in the test with OVCAR-3 ovarian, 20.5%; in the test on HS 578T breast, 32.9%; in the test on NCI/ADR-RES ovarian, 58.8%.
Regarding `CC(C)Nc1ccc(Nc2ccc(NC(C)C)cc2)cc1`, the growth was 30.7% in the test on SN12C renal; 87% in the test on UO-31 renal; 62.6% in the test with TK-10 renal; 70.4% in the test on ACHN renal; 94.4% in the test with CAKI-1 renal; 84.1% with A498 renal. Besides, the growth in the test with CCRF-CEM leukemia was 58.6%; in the test with MOLT-4 leukemia, 30.1%; with SR leukemia it was 26.2%; in the test on RPMI-8226 leukemia, 17.8%; in the test on OVCAR-8 ovarian it was 51.6%; with OVCAR-5 ovarian, 96.3%. Besides, the growth is 49.5% in the test on OVCAR-4 ovarian; 53.2% in the test with SK-OV-3 ovarian; 50.7% with IGROV1 ovarian; 31.6% with OVCAR-3 ovarian; 73.4% in the test on HS 578T breast; 95.5% with NCI/ADR-RES ovarian.

(Values after PubChem BioAssay (NCI).)
